Inhibition data for 28 compounds are collected here from PubChem BioAssay AID2018 (Sanford-Burnham Center for Chemical Genomics, 2009).

Hit rate of the full screen: of about 1,200 compounds, about 600 (50%) were called active. The set was probably picked from earlier hits. This is one part of the list. Results with a measured potency or affinity are listed apart. A number with no mark means an inactive call. No stated cut-off is given here; in the data, active means inhibition above about 42%; inactive means the rest.

The target in this test is SUMO-conjugating enzyme UBC9 (Homo sapiens) (UniProt P63279). The test can be described thus: SUMOylation inhibitor hit validation, confirmation, SUMOylation inhibitor project, biochemical, AlphaScreen (AID 2018). Particulars: AlphaScreen in vitro SUMOylation assay; at 35 µM; stronger effect = higher value.
Chain of SUMO-conjugating enzyme UBC9 (Homo sapiens) (P63279 whole entry, looked up): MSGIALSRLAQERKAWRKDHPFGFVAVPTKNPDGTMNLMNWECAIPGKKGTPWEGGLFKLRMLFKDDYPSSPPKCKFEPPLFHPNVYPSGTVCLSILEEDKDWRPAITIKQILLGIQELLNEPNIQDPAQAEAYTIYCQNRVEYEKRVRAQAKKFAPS
As for `COCCn1c(N)c(C#N)c2nc3ccccc3nc21`, the inhibition was 29.5%. Turning to `S=c1[nH]nc(-c2cc(-c3ccco3)[nH]n2)n1-c1ccccc1Cl`, the inhibition is 96.5% (active). As to `CC1=NN(c2ccc(Cl)cc2)C(=O)C1C(c1ccccc1O)c1c(C)[nH]n(-c2ccc(Cl)cc2)c1=O` (stereo not drawn), the inhibition is 82.4% (active). On to `CCOC(=O)c1c(NC(=O)c2ccco2)n(C2CCCCC2)c2nc3ccccc3nc12`, for which the inhibition was 63.5% (active). Next, `Nc1ccc(N2CCN(CCCCN3C(=O)C4CCCN4C3=O)CC2)cc1` (stereo not drawn): 29.6%; `O=[N+]([O-])c1c(NCc2ccccc2)cc(N2CCc3ccccc3C2)c2nonc12`: 38.5%. Turning to `CN(C(=S)Nc1cccnc1)c1ccc(O)cc1`, the inhibition is 19.3%.

`O=C(O)c1cc(Cl)c(Cl)cc1C(=O)Nc1cccc2ncccc12`: the inhibition was 9.9%. For the compound `O=C(O)/C=C/C(=O)Nc1ccc(O)cc1`, the inhibition was 15.1%. Regarding `Cc1onc(-c2ccccc2Cl)c1C(=O)NCc1ccco1`, the inhibition was 32.5%. With `Cc1oc(-c2ccc(F)cc2)cc1-c1nn2c(-c3ccoc3C)nnc2s1`, the inhibition was 22.7%. On to `COc1cc(/C=N/NC(=O)c2cc(-c3ccco3)nc3ccccc23)cc(OC)c1O`, for which the inhibition was 55.1% (active). Next, `O=[N+]([O-])c1cc(CN2CCN(c3cccc(C(F)(F)F)c3)CC2)c2cccnc2c1O`: 64.3% (active).

On to `NN1C(=O)/C(=C\c2ccco2)SC1=S`, for which the inhibition was 56% (active).

In the case of `CC1=NN(c2ccccc2)C(=O)/C1=C\c1ccc(Br)s1`, the inhibition was 75% (active).

Turning to `Cc1cccc(N(C)C(=O)c2cc3c(=O)[nH]c4ccc(C)cc4c3s2)c1`, the inhibition was 37.8%. In the case of `O=C(c1cccn2c(=O)c3cc(Cl)ccc3nc12)N1CCOCC1`, the inhibition is 5.9%. Regarding `COc1ccc(OC)c(-n2c(-c3cc(-c4ccco4)[nH]n3)n[nH]c2=S)c1`, the inhibition was 48.4% (active). For `COc1ccccc1/C=C/CN1CCN(c2ccccc2)CC1`, the inhibition was 29.6%. For the compound `O=c1[nH]cc(I)cc1I`, the inhibition was 8.4%.

Take `O=[N+]([O-])c1ccc(C=Nc2cccc3ccccc23)s1`: the inhibition is 82.6% (active).

On to `Cc1c(C(=O)O)cccc1-c1ccc(/C=C2\SC(=O)NC2=O)o1`, for which the inhibition is 48.8% (active).

On to `N#Cc1cc2ccc(N3CCOCC3)cc2cc1C#N`, for which the inhibition was -11.7%. Take `O=C(O)c1cccc([N+](=O)[O-])c1C(=O)Nc1cccc2ccccc12`: the inhibition is -1.9%. Next, `CCOc1ccccc1CNc1ccc(O)cc1`: 45.3% (active); `Cn1c(NNC(=O)c2c(F)cccc2F)cc(=O)n(C)c1=O`: 42.1% (active).

As to `CC(O)C(=O)N/N=C/c1cccc(Cl)c1Cl` (stereo not drawn), the inhibition was -34.7%. With `COc1cccc(NC(=S)Nc2cccc3ccccc23)c1`, the inhibition is 30.7%.
